PubChem BioAssay AID720650 (Broad Institute, 2013)
Unmarked numbers belong to inactive results. The source made the active and inactive calls. No rule for the calls is given here.

experiment: C difficile toxins, biochemical counterscreen, UDPG substrate absence, confirmatory dose response (AID 720650); details: series mostly up to 19.5 µM

SMILES	AC50
Cc1c(CNC(=O)c2c([N+](=O)[O-])cnn2C)cnn1C	inactive
CC(OC(=O)c1cccnc1Cl)C(=O)NC1CCCCC1 (centres undefined)	inactive
CN(c1ccccc1)S(=O)(=O)c1cccc(C(=O)NCCc2ccc(O)c(O)c2)c1	inactive
O=C(NCc1cccnc1)c1cc(C2CCCCN2S(=O)(=O)c2cccc3cccnc23)on1 (centres undefined)	inactive
O=C(NCc1ccncc1)[C@@H]1CCCN1C(=O)[C@@H]1CCCN1	inactive
Cc1cc(-c2ccc(NS(=O)(=O)c3ccccc3)c(C)c2)ccc1NS(=O)(=O)c1ccccc1	inactive
S=C(c1cn(Cc2ccccc2)c2ccccc12)N1CCOCC1	inactive
COc1ccc(C(NC(C)=O)c2cc(Cl)c3cccnc3c2O)cc1 (centres undefined)	inactive
Cc1cccc(-c2n[nH]c(=S)n2/N=C/C=C/c2ccco2)c1	inactive
COc1cc(/C=C/C(=O)OCC(=O)c2ccc[nH]2)ccc1O	inactive
O=C(N/N=C/c1ccccn1)c1ccc([N+](=O)[O-])cc1Cl	inactive
Cc1ccc(Oc2c(CO)c(-c3ccccc3)nn2C)cc1	inactive
CNC(=O)C[C@H]1CC[C@@H]2[C@H](COc3ccc(NS(=O)(=O)c4ccccc4C)cc3C(=O)N2C)O1	inactive
COc1cccc2cc(/C(C)=N/NC(=O)c3ccco3)oc12	inactive
Cc1cc(C)c(S(=O)(=O)N2CCCCC2C(=O)O)c(C)c1 (centres undefined)	inactive
Cc1ccc2sc(NNC(=O)C3COc4ccccc4O3)nc2c1C (centres undefined)	0.238 µM (active)
COc1cc(/C=N/NC(=O)C2COc3ccccc3O2)ccc1O (centres undefined)	inactive
Cc1ccc(/C=C/c2onc(C)c2S(=O)(=O)N2CCC(C(=O)N3CCN(C)CC3)CC2)cc1	inactive
CCN1CC(CNCc2cn(-c3ccc(OC)cc3)nc2-c2ccccc2Cl)CC1=O (centres undefined)	inactive
CCOC(=O)c1ccc2ncc(-c3ccccc3)nc2c1	inactive

SMILES	AC50
CCNC(=O)C[C@H]1CC[C@@H]2[C@H](COc3ccc(NC(=O)c4ccc5c(c4)OCO5)cc3C(=O)N2C)O1	> 42 µM
COCC(=O)N1CC[C@@H]2[C@H]1c1cc(-c3ccccc3)ccc1N(C)[C@H]2CO	6.54 µM (active)
CCOC(=O)[C@H]1[C@H]2COc3ccc(OC)cc3[C@@H]2N2C(=O)CN(Cc3ccc(Cl)cc3)C(=O)[C@@]12C	inactive
Cn1c(-c2ccc(F)c(F)c2)cc2onc(-c3ccccc3)c2c1=O	inactive
COC(=O)C1=C(c2ccc(F)cc2OCc2ccccc2)C[C@@H]2CC[C@H]1N2C(=O)NCCOc1ccccc1	inactive
COc1cc2[nH]c(=S)n(Cc3cccs3)c(=O)c2cc1OC	inactive
COc1cccc(CC(=O)OCC(=O)Nc2c(C)nn(-c3ccccc3)c2C)c1	inactive
C[C@@H]1CN([C@H](C)CO)S(=O)(=O)c2ccc(-c3ccncc3)cc2O[C@@H]1CN(C)Cc1ccc(Oc2ccccc2)cc1	inactive
CCN1CCN(C(=O)C2=CC(c3ccc(OC)cc3)=NS(=O)(=O)N2C)CC1	inactive
Cc1cc(O)ccc1N=Cc1c(C(F)(F)F)[nH][nH]c1=O	10.9 µM (active)
CCCNC(=O)C[C@H]1CC[C@@H]2[C@@H](COc3ccc(NC(=O)c4ccc5c(c4)OCO5)cc3C(=O)N2C)O1	> 39 µM
COCCNc1cc(N)c([N+](=O)[O-])cc1[N+](=O)[O-]	inactive
Cc1ccc(S(=O)(=O)N2CCCC2C(=O)Nc2ccc(O)cc2)cc1 (centres undefined)	16.6 µM (active)
CCOc1ccccc1NC(=O)CCNS(=O)(=O)c1cccc2nonc12	inactive
CC1C(c2ccc3c(c2)OCO3)c2cc3c(cc2OC1N1CCOCC1)OCO3 (centres undefined)	inactive
CCSc1nnc(NC(=O)C2CC2c2ccccc2)s1 (centres undefined)	inactive
CC(=O)N/C(=C\c1ccccc1)C(=O)Nc1ccc(O)cc1	17 µM (active)
CNC(=O)C1CCN(S(=O)(=O)c2c(C)noc2/C=C/c2ccccc2F)CC1	inactive
Nc1nc(CCOc2ccc(F)cc2)cs1	inactive
